Screening results as filed in PubChem BioAssay.
A3A deaminase – inhibitors of human APOBEC3A DNA deaminase. P31941. recombinant A3A, FAM/TAMRA ssDNA deamination fluorescence. inhibition, % at 20 µM. 330,000 tested, 0.41% active. AID 493011;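 active means at least 40% inhibition at 20 µM here, with at most 30% in a related deaminase screen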
NTR1 agonist – NTR1 (human) agonism. P30989. NTR1-U2OS beta-arrestin-GFP spot imaging, agonist mode. activation, % at 20 µM. 330,000 tested, 0.17% active;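 active means activation at or above 40% of the spot to cytoplasm intensity ratio, with at least 20 cells analyzed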
A3G deaminase – inhibitors of human APOBEC3G DNA deaminase; Q9HC16; recombinant A3G, ssDNA deamination FAM/TAMRA fluorescence; inhibition, % at 20 µM; 330,000 tested, 0.28% active; AID 493012;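 active means inhibition of at least 40% at 20 µM, with no more than 30% in the related APOBEC3A deaminase screen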
Target sequence (Q9HC16 whole entry, looked up): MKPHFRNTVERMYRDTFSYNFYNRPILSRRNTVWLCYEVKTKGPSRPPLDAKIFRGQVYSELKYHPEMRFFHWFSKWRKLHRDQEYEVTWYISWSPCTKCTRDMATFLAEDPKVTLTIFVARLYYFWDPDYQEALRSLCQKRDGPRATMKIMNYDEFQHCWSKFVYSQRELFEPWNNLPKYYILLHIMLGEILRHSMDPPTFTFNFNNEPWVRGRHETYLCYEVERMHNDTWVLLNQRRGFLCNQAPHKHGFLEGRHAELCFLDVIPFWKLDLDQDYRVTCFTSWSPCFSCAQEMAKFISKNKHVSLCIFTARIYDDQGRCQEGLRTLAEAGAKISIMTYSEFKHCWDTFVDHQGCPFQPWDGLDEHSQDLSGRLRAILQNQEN
AHR act – activators of human aryl hydrocarbon receptor. activation, % at 5 µM. AHR-responsive luciferase reporter cells, luminescence. AID 2796. P35869. 320,000 tested, 2.5% active; in the data active means activation above about 47%
A3G conf – confirmation of human APOBEC3G DNA deaminase inhibitors | shares compounds with A3G deaminase | recombinant A3G ssDNA deaminase, UDG/FAM-TAMRA fluorescence | inhibition, % at 20 µM | 890 tested, 72% active | AID 493152;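 active means inhibition reaching a set limit in any replicate at 20 µM, the limit being 80% of the first screen's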
UDG ctr A3G – counter-screen for APOBEC3G inhibitors: E. coli UDG. 710 tested, under 10 active. shares compounds with A3G deaminase. UDG counterscreen, FAM/TAMRA oligo fluorescence. inhibition, % at 20 µM;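 active means compounds giving 40% or more inhibition at 20 µM in any one of the three replicates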;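 further: inhibitors lower the FAM signal released by uracil excision and alkaline cleavage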
A number is an active result. This is a sample that favours compounds with a hit; in the whole collection about 3.2% have one here.

How did Cc1ccc(C(=O)N2CCCC2)cc1S(=O)(=O)N1CCCCC1 do in these assays?
A3A deaminase: inactive; NTR1 agonist: inactive; A3G deaminase: inactive; AHR act: inactive

How did COc1cc(/C=N/n2c(-c3ccccc3)n[nH]c2=S)cc(OC)c1O do in these assays?
A3A deaminase: inactive; NTR1 agonist: inactive; A3G deaminase: 48; AHR act: inactive; A3G conf: 64; UDG ctr A3G: inactive

What do the screens show for `CC(C)S(=O)(=O)C/C(N)=N/OC(=O)c1cc(Cl)cc(Cl)c1`?
A3A deaminase: inactive; NTR1 agonist: inactive; A3G deaminase: inactive; AHR act: inactive

Results for Cc1ccccc1-c1nc2sc3c(c2c(=O)n1N)CCCC3 ?
A3A deaminase: inactive; NTR1 agonist: inactive; A3G deaminase: inactive; AHR act: inactive

Results for Cc1ccsc1/C=N/n1c(-c2ccncc2)n[nH]c1=S ?
A3A deaminase: inactive; NTR1 agonist: inactive; A3G deaminase: 52; AHR act: inactive; A3G conf: 75; UDG ctr A3G: inactive

How did COc1ccc(OC)c(NC(=S)NC(=O)c2ccc(Br)o2)c1 do in these assays?
A3A deaminase: inactive; NTR1 agonist: inactive; A3G deaminase: inactive; AHR act: inactive

Results for C/C=C/C(=O)Nc1cccc(C2=NOC3(C2)C[C@@H](C(N)=O)N(C(=O)c2cc([N+](=O)[O-])cc([N+](=O)[O-])c2C)C3)c1 (some centres not stated) ?
A3A deaminase: inactive; NTR1 agonist: inactive; A3G deaminase: inactive; AHR act: inactive

How did CCOC(=O)CCCNC(=O)CN1C(=O)NC(c2ccccc2)(c2ccccc2)C1=O do in these assays?
A3A deaminase: inactive; NTR1 agonist: inactive; A3G deaminase: inactive; AHR act: inactive

What do the screens show for `CNC(=S)Nc1cc2oc3ccccc3c2cc1OC`?
A3A deaminase: inactive; NTR1 agonist: inactive; A3G deaminase: inactive

What do the screens show for `CCOC(=O)c1ccc(-n2c(=S)sc3c(=O)[nH]c(C)nc32)cc1`?
A3A deaminase: inactive; NTR1 agonist: inactive; A3G deaminase: 56; AHR act: inactive; A3G conf: 40; UDG ctr A3G: inactive

What do the screens show for `c1csc(-c2nn3c(Cn4cnc5ccccc54)nnc3s2)c1`?
A3A deaminase: inactive; NTR1 agonist: inactive; A3G deaminase: 53; AHR act: inactive; A3G conf: 38; UDG ctr A3G: inactive

Results for C=C(C)C(=O)Nc1cccc(C2=NOC3(C2)C[C@H](C(N)=O)N(C(=O)c2ccccc2)C3)c1 (some centres not stated) ?
A3A deaminase: inactive; NTR1 agonist: inactive; A3G deaminase: 63; AHR act: inactive; A3G conf: 65; UDG ctr A3G: inactive

How did COC(=O)c1ccc(CSc2n[nH]c(=S)s2)o1 do in these assays?
A3A deaminase: inactive; NTR1 agonist: inactive; A3G deaminase: 50; AHR act: inactive; A3G conf: 59; UDG ctr A3G: inactive

Results for Cc1nn(-c2cccc(Cl)c2)c2nc(-c3ccco3)cc(C(=O)O)c12 ?
A3A deaminase: inactive; NTR1 agonist: inactive; A3G deaminase: inactive; AHR act: inactive

What do the screens show for `C=C(C)C(=O)Nc1cccc(C2=NOC3(C2)C[C@@H](C(N)=O)N(C(=O)c2ccc(Cl)cc2)C3)c1` (some centres not stated)?
A3A deaminase: inactive; NTR1 agonist: inactive; A3G deaminase: 100; AHR act: inactive; A3G conf: 90; UDG ctr A3G: inactive

How did CCc1n[nH]c(=S)n1/N=C/c1ccc(N(CC)CC)cc1 do in these assays?
A3A deaminase: inactive; NTR1 agonist: inactive; A3G deaminase: 47; AHR act: inactive; A3G conf: 48; UDG ctr A3G: inactive

Results for CN(C(=O)c1cccc(S(=O)(=O)N2CCOCC2)c1)c1c(N)n(Cc2ccccc2)c(=O)[nH]c1=O ?
A3A deaminase: inactive; NTR1 agonist: inactive; A3G deaminase: inactive; AHR act: inactive

Results for O=C(CSc1ncn[nH]1)Nc1nc(-c2ccccc2)ns1 ?
A3A deaminase: inactive; NTR1 agonist: inactive; A3G deaminase: inactive; AHR act: inactive

How did CCN1CCN(c2nc(C)nc3c2sc(=S)n3C)CC1 do in these assays?
A3A deaminase: inactive; NTR1 agonist: inactive; A3G deaminase: 46; A3G conf: 45

Results for CN(CCCC(=O)NC1CC(C)(C)NC(C)(C)C1)S(=O)(=O)c1ccc([N+](=O)[O-])cc1 ?
A3A deaminase: inactive; NTR1 agonist: inactive; A3G deaminase: inactive; AHR act: inactive
